Results from ChEMBL document CHEMBL1157539, “Thousands of chemical starting points for antimalarial lead identification” (Nature, 2010).

system: Plasmodium falciparum; assay: GSK_TCMDC: Inhibition of Plasmodium falciparum Dd2 in whole red blood cells, using parasite LDH activity as an index of growth. Test compounds present at 2uM; assay type: functional

Compound	Inhibition [%]
COc1ccc(-c2cccc(NC(=O)c3cccc(Cl)c3)c2)cc1CN1CCCN(C)CC1.O=C(O)C(F)(F)F	99
CN(C)CCOc1ccc2c(=O)cc(CCc3cccc(F)c3F)n(CC(=O)N(C)Cc3ccc(-c4ccc(C(F)(F)F)cc4)cc3)c2c1.O=C(O)C(O)C(O)C(=O)O	60
O=S(=O)(c1ccc(Cl)cc1Cl)N1CCCCC(c2ccc(C(F)(F)F)cc2)=N1	99
Cc1nnsc1C(=O)Nc1cccc(-c2ccc(-c3nc4cc(F)ccc4[nH]3)s2)c1	22
COCCSc1nc2scc(C)c2c(=O)n1Cc1cccc(OC)c1	33
O=C(/C=C/c1ccc(Cl)c(Cl)c1)NCCCCCN1CCN(C(=O)Nc2cccc(F)c2)CC1	1
CN1CCC(NCc2cccc(-c3ccc(S(=O)(=O)NCc4ccccc4)cc3)c2)CC1.O=C(O)C(F)(F)F	93
CC(=O)Nc1ncc(C(=O)Nc2cccc(-c3ccc(-c4nc5ccccc5[nH]4)cc3)c2)s1	66
Cc1nnsc1C(=O)Nc1cccc(-c2ccc(-c3nc4cccc(C)c4[nH]3)s2)c1	44
CCCCCCSc1nnc(COc2cccc3ccccc23)n1-c1ccc(OC)cc1	100
Br.C=CCNC(CCCCC)c1ccc(OCCOc2ccc(C(CCCCC)NCC=C)cc2)cc1 (stereo not given)	48
COc1cc(Cc2c(C)nc3nc(N)nc(N)c3c2C)c(Br)c(OC)c1OC.Cl	0
CCN(C1CCCCC1)S(=O)(=O)c1ccc(OC)c(N2CCN(C(=O)C(Cl)(Cl)Cl)CC2)c1	85
O=C(Cc1ccc(Cl)cc1)NC1CCN(c2ccnc3cc(Cl)ccc23)C1.O=C(O)C(F)(F)F (stereo not given)	99
CCc1c(CCNCCCCCCNCCc2ccc(OC)c(OC)c2CC)ccc(OC)c1OC.Cl	1
CO/C(=C\C=C\c1cc2cc(Cl)c(Cl)cc2[nH]1)C(=O)NCC(C)(C)CN(C)C	27
O=C(NCC1CCC(C(=O)NCCN2CCCCC2)CC1)c1ccc(O)c(-c2ccc(Cl)c(Cl)c2)c1 (stereo not given)	22
Cn1nc(-c2ccc(CN[C@@H]3CCc4ccc(O)cc43)cc2)c2cnc(NC3CCCC3)nc21	8
COCn1ncc2cc(-c3cccc(NC(=O)c4csc(NC(C)=O)n4)c3)ccc21	68
O=C1COc2ccc(CNC3CCC(O)(CCc4ccnc5cc6c(cc45)OCCO6)CC3)nc2N1 (stereo not given)	0

Compound	Inhibition [%]
CCOc1ccc(C(=O)N2CCOC(CCN3CCC4(CCc5ccccc54)CC3)(c3ccc(Cl)c(Cl)c3)C2)cc1 (stereo not given)	25
Cl.O=S(=O)(Nc1cc2c(cc1O)CCNCC2)c1ccc(-c2ccc(Cl)cc2)cc1	0
COc1cc(CNC[C@@H](O)[C@H](Cc2ccccc2)NC(=O)c2cc(OC(C)C)cc(N3CCCS3(=O)=O)c2)cc(OC)c1.Cl	72
CC(C)CNCc1cccc(-c2cccc(CN(CCN(C)C)C(=O)NCCc3ccccc3)c2)c1.O=C(O)C(F)(F)F	83
O=C(Nc1ccc(OC2CCN(Cc3ccc(F)cc3)C2)cc1)c1cccs1.O=C(O)C(F)(F)F (stereo not given)	92
Cc1nnc2c(NC(=O)NC3CCCC3)cc3ccc(-c4cccc(CN5CCN(C)CC5)c4)cc3n12	68
COc1ccc2nccc([C@@H](O)CN3CCC(NCc4cc5ccccc5nc4O)CC3)c2c1.Cl	0
NC(=O)CCC(NC(=O)CNC(=O)Nc1cccc(C(F)(F)F)c1)C(=O)O (stereo not given)	93
O=C(Nc1ccc2nc3n(c(=O)c2c1)CCCCC3)C(=O)N1CCN(c2ccc(F)cc2)CC1	86
Cc1cc2nc(-c3ccc(C(=O)NC4CCN(Cc5ccccc5)CC4)cc3)[nH]c2cc1C	99
Cc1ccccc1C1CCN(C2CCC(NC(=O)/C=C/c3cc(F)cc(F)c3)CC2)CC1 (stereo not given)	33
O=C(O)C(F)(F)F.c1cc(-c2ccc(CN3CCN(c4ccncc4)CC3)cc2)cc(-c2nc3ccccc3[nH]2)c1	100
Cl.Nc1c2c(nc3ccc(NC(=O)CCCc4ccccc4)cc13)CCCC2	42
Cc1cc(-c2nc3ccc(N4CCN(C)CC4)cc3[nH]2)nn1Cc1cc(Cl)ccc1OCC(C)C.Cl	67
O=C(CN(c1cccc(C(F)(F)F)c1)S(=O)(=O)c1ccc(Cl)cc1)NCCC(c1ccccc1)c1ccccc1	50
CN1CCC(NCc2cccc(-c3cnc(NCc4ccccc4)nc3)c2)CC1.O=C(O)C(F)(F)F	67
O=[N+]([O-])c1ccc(N2CCCN(C(=S)Nc3ccc(F)cc3Br)CC2)nc1	99
O=C(/C=C/c1ccc(Cl)c(Cl)c1)NCCCCCN1CCC(NC(=O)Nc2ccc(OC(F)F)cc2)CC1	18
CC=CC1CCNC(C(O)c2ccnc3ccc(OC)cc23)C1 (stereo not given)	1
CN1CCN(Cc2ccc(-c3ccc4c(Nc5ccc(Cl)cc5F)ccnc4c3)o2)CC1	100
